Consider 27 compounds from the supplement of paper PMC7695840.

Where a name gives a salt, the structure may show the parent alone.

For assay [1], the system named is Staphylococcus aureus MW2 delta-mecA (mecA-). In words: normalized GFP fluorescence (growth of mecA- strain) (fraction of control range); higher = more growth of mecA- strain. The note with it: compound concentration: 150 uM; cefoxitin: subinhibitory; fluorescent label: GFP. Summed up: (§1)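 Compound at 150 μM (1.5% DMSO) in 1536-well plates received 5 µL/well of pre-induced S. aureus MW2 cells mixed 1:1, gene-carrying with DsRed and gene-deleted with GFP, in LB with a daily-set subinhibitory antibiotic dose, single replicate. After 20 h unshaken at 37 °C, 90% humidity, DsRed (540/590) and GFP (485/520) were measured and scaled per plate between single-strain control medians. Plates with high untreated ratios and rows with DsRed/GFP >10 were excluded.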

Assay [2] has as its system Staphylococcus aureus MW2 (mecA+). In words: normalized DsRed fluorescence (growth of mecA+ strain) (fraction of control range); higher = more growth of mecA+ strain. Conditions: compound concentration: 150 uM; cefoxitin: subinhibitory; fluorescent label: DsRed. Summed up:
as §1

`CC(O)CN1CCN(CC(=O)[O-])CCN(CC(=O)[O-])CCN(CC(=O)[O-])CC1.[Gd+3]` (stereo not drawn): the “normalized GFP fluorescence” value in assay [1] was 0.58. Also, in assay [2], the “normalized DsRed fluorescence” value came to 0.515.
As to `O=C1CN=C(c2ccccc2Cl)c2cc([N+](=O)[O-])ccc2N1`, in assay [1], the “normalized GFP fluorescence” value was 0.145. In addition, the “normalized DsRed fluorescence” value in assay [2] was determined as 1.02.
As for `CC(C)N(CCC(C(N)=O)(c1ccccc1)c1ccccn1)C(C)C` (stereo not drawn), in assay [1], the “normalized GFP fluorescence” value came out at 0.541. Moreover, the “normalized DsRed fluorescence” value in assay [2] is 0.697.
Take `CC(C)CC(N(C)C)C1(c2ccc(Cl)cc2)CCC1` (stereo not drawn): the “normalized GFP fluorescence” value in assay [1] worked out at 0.0915.
Take `C[C@]12CC[C@H]3[C@@H](CC[C@@]45O[C@@H]4C(O)=C(C#N)C[C@]35C)[C@@H]1CC[C@@H]2O`: the “normalized GFP fluorescence” value in assay [1] was 0.134. Besides, the “normalized DsRed fluorescence” value in assay [2] came to 1.06.
As for `Oc1ccc2c3c1O[C@H]1[C@@H](O)CC[C@@]4(O)[C@@H](C2)N(CC2CCC2)CC[C@]314`, the “normalized GFP fluorescence” value in assay [1] came to 0.717. The “normalized DsRed fluorescence” value in assay [2] was determined as 0.715.
Consider `c1ccc2c(c1)Nc1ccccc1S2`, for which, in assay [1], the “normalized GFP fluorescence” value amounted to 0.132. The “normalized DsRed fluorescence” value in assay [2] stood at 0.671.
As for `NC(=O)C[S+]([O-])C(c1ccccc1)c1ccccc1` (stereo not drawn), in assay [1], the “normalized GFP fluorescence” value is 0.716. Further, in assay [2], the “normalized DsRed fluorescence” value stood at 0.558.
Regarding `CCC1(c2cccc(O)c2)CCCCN(C)C1` (stereo not drawn) [Meptazinol HCl], the “normalized GFP fluorescence” value in assay [1] stood at 0.168. The “normalized DsRed fluorescence” value in assay [2] came out at 0.815.
For `CCC(=O)O[C@H]1CC[C@H]2[C@@H]3CCC4=CC(=O)CC[C@]4(C)[C@H]3CC[C@]12C`, the “normalized GFP fluorescence” value in assay [1] turned out to be 0.154. Moreover, in assay [2], the “normalized DsRed fluorescence” value stood at 0.364.
Turning to `C[C@]12CC[C@@H]3c4ccc(OC(=O)N(CCCl)CCCl)cc4CC[C@H]3[C@@H]1CC[C@@H]2O`, the “normalized GFP fluorescence” value in assay [1] worked out at 0.117. Moreover, the “normalized DsRed fluorescence” value in assay [2] was determined as 0.515.
As for `CC(C)C[C@H](CN)CC(=O)O`, in assay [1], the “normalized GFP fluorescence” value was 0.412. In addition, in assay [2], the “normalized DsRed fluorescence” value worked out at 0.571.
For `NC(=O)C[S@@+]([O-])C(c1ccccc1)c1ccccc1`, in that order: 0.234 and 1.11.
As for `CNC(=O)Oc1ccc2c(c1)[C@]1(C)CCN(C)[C@@H]1N2C`, the “normalized GFP fluorescence” value in assay [1] is 0.574. Moreover, in assay [2], the “normalized DsRed fluorescence” value came to 0.687.
The matching figures for `N.N.[Cl][Pt][Cl]`: 0.807 and 0.697.
For `C=C/C=C\CC1=C(C)[C@@H](OC(=O)[C@@H]2[C@@H](/C=C(\C)C(=O)OC)C2(C)C)CC1=O.C=C/C=C\CC1=C(C)[C@@H](OC(=O)[C@@H]2[C@@H](C=C(C)C)C2(C)C)CC1=O`, the “normalized GFP fluorescence” value in assay [1] was found to be 0.39. In addition, in assay [2], the “normalized DsRed fluorescence” value amounted to 0.442.
As for `C[C@@H]1[C@H](O)[C@@H](C)/C=C/C=C/CC/C=C/C=C/C=C/C=C/[C@H](O[C@H]2O[C@@H](C)[C@H](O)[C@@H](N)[C@H]2O)C[C@@H]2O[C@](O)(C[C@@H](O)[C@H](O)CC[C@@H](O)C[C@@H](O)C[C@@H](O)CC(=O)O[C@H]1C)C[C@H](O)[C@H]2C(=O)O` [Nystatin (Fungicidin)], the “normalized GFP fluorescence” value in assay [1] amounted to 0.00493. In addition, the “normalized DsRed fluorescence” value in assay [2] was 0.585.
As for `O=C(O[C@H]1C[C@H]2CC[C@@H](C1)[N+]21CCCC1)C(O)(c1ccccc1)c1ccccc1` [Trospium chloride (Sanctura)], the “normalized GFP fluorescence” value in assay [1] was determined as 0.723. The “normalized DsRed fluorescence” value in assay [2] worked out at 0.453.
Take `CNC(C)[C@H](O)c1ccccc1` (stereo partly drawn): the “normalized GFP fluorescence” value in assay [1] came to 0.353. Also, in assay [2], the “normalized DsRed fluorescence” value is 0.809.
In the case of `O=C1CC[C@@]2(O)[C@H]3Cc4ccc(O)c5c4[C@@]2(CCN3CC2CC2)[C@H]1O5`, in assay [1], the “normalized GFP fluorescence” value is 0.283. In addition, in assay [2], the “normalized DsRed fluorescence” value is 0.86.
The matching figures for `CC(=O)OC1CN2CCC1CC2` (stereo not drawn): 0.565 and 0.665.
For `O=[N+]([O-])O[C@@H]1CO[C@H]2[C@@H]1OC[C@@H]2O`, in assay [1], the “normalized GFP fluorescence” value came out at 0.742. Moreover, the “normalized DsRed fluorescence” value in assay [2] is 1.13.
For `CN1C[C@H](C(=O)N[C@]2(C)O[C@@]3(O)[C@@H]4CCCN4C(=O)[C@H](Cc4ccccc4)N3C2=O)C=C2c3cccc4[nH]cc(c34)C[C@H]21`, in that order: 0.435 and 1.11.
Regarding `O=[N+]([O-])O[C@H]1CO[C@H]2[C@@H]1OC[C@H]2O[N+](=O)[O-]`, the “normalized GFP fluorescence” value in assay [1] was 0.915. Also, the “normalized DsRed fluorescence” value in assay [2] turned out to be 0.65.
With `O=c1[nH]c2ccccc2n1CCCN1CCC(n2c(=O)[nH]c3cc(Cl)ccc32)CC1` [Domperidone (Motilium)], the “normalized GFP fluorescence” value in assay [1] is 0.0985. Moreover, the “normalized DsRed fluorescence” value in assay [2] stood at 0.927.
For the compound `CCC(COC(=O)c1cc(OC)c(OC)c(OC)c1)(c1ccccc1)N(C)C` (stereo not drawn) [Trimebutine], in assay [1], the “normalized GFP fluorescence” value is 0.293. Further, the “normalized DsRed fluorescence” value in assay [2] was determined as 0.646.
For `CC[C@H]1CN2CCc3cc(OC)c(OC)cc3[C@@H]2C[C@@H]1C[C@H]1NCCc2cc(OC)c(OC)cc21`, in that order: 0.439 and 0.948.
